{
  "source": "PubChem BioAssay AID588664",
  "about": "(The Scripps Research Institute Molecular Screening Center, 2011)",
  "note": "Among all 360,000 compounds or so, about 1,400 (0.39%) were called active. No stated cut-off is given here; in the data, active means inhibition above about 5% (passing the limit was not always enough); inactive means the rest. This excerpt belongs to a sample that is enriched for actives.",
  "data": [
    {"target": "Tyrosine-protein kinase ABL1 (Homo sapiens) + Ras and Rab interactor 1 (Homo sapiens) (UniProt P00519+Q13671)", "sequence (P00519 whole entry, looked up)": "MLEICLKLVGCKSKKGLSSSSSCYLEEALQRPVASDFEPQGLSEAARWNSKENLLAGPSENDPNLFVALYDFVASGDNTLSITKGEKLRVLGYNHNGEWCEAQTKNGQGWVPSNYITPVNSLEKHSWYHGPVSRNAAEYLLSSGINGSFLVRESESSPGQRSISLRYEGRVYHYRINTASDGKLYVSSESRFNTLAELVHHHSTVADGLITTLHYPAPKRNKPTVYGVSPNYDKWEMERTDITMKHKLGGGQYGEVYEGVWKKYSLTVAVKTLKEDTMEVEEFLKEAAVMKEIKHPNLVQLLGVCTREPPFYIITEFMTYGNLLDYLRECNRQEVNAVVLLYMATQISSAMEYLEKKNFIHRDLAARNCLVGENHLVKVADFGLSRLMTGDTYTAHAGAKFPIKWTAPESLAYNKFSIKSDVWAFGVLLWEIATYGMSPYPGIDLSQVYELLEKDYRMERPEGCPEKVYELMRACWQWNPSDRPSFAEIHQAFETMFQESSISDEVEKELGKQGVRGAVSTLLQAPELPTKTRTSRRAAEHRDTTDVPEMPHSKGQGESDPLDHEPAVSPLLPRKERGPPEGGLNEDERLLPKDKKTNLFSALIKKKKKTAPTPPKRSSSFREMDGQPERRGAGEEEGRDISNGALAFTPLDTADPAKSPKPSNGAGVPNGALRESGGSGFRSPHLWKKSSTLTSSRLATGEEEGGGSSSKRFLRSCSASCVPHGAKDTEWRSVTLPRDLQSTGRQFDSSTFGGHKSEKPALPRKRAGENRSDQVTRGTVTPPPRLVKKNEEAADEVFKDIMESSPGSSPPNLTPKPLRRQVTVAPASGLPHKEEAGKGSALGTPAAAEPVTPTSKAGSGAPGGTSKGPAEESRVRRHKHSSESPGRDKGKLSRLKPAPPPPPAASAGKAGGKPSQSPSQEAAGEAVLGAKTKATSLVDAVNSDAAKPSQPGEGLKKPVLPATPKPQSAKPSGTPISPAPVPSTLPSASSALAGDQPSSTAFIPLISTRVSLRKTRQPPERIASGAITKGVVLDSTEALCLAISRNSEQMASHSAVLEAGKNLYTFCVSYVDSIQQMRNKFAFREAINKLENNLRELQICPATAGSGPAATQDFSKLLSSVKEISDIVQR", "sequence (Q13671 whole entry, looked up)": "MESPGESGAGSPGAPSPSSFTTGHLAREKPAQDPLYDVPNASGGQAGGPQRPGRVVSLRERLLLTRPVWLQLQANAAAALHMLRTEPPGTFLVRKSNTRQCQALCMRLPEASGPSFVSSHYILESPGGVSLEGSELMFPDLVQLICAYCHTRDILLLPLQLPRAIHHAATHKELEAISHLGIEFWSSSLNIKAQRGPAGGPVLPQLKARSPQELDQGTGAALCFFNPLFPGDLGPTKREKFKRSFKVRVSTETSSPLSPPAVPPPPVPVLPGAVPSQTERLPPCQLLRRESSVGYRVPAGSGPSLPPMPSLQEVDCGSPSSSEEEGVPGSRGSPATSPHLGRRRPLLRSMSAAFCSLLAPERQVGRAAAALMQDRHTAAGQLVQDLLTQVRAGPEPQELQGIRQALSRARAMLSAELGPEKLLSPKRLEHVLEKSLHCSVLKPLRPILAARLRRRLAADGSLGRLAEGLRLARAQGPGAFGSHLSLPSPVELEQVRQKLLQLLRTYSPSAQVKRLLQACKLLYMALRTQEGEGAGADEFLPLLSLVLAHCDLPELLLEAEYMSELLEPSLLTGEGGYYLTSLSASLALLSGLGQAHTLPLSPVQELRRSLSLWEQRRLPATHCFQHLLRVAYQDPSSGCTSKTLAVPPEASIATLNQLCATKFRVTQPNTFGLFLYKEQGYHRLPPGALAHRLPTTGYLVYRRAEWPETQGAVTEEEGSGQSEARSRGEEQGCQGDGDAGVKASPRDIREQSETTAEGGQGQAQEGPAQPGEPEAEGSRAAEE", "test": "disruptors of human Abl and Rin1 association – biochemical, TR-FRET, primary screen (AID 588664)", "settings": "TR-FRET Rin1/Abl binding, at 7.35 µM, stronger effect = higher value", "values": [
      {"smiles": "CCCCC(=O)NC(c1ccc(OC)c(OC)c1)c1ccc2cccnc2c1O", "note": "(stereo unspecified)", "inhibition": "-0.15% (inactive)"},
      {"smiles": "CCc1ccccc1NC(=S)N(CCN1CCCCCC1)Cc1ccco1", "inhibition": "-2.14% (inactive)"},
      {"smiles": "Cc1noc(C)c1COC(=O)c1cc2ccccc2cc1O", "inhibition": "1.08% (inactive)"},
      {"smiles": "CC(=O)NC(c1cccs1)c1cc(Br)c2cccnc2c1O", "note": "(stereo unspecified)", "inhibition": "14.8% (active)"},
      {"smiles": "C=CCN(C(=O)Cn1ncc2c1-c1cc(C)ccc1OC2)c1ccccc1", "inhibition": "2.13% (inactive)"},
      {"smiles": "OCC(CO)(CO)NCc1ccc(-c2ccccc2)cc1", "inhibition": "-1.05% (inactive)"},
      {"smiles": "C=CCN1C(=O)c2ccc(C(=O)N3CCC(C(=O)OCC)CC3)cc2C1=O", "inhibition": "2.75% (inactive)"},
      {"smiles": "CNC1(c2nnnn2-c2c(C)cccc2C)CCOC(C)(C)C1", "note": "(stereo unspecified)", "inhibition": "-2.89% (inactive)"},
      {"smiles": "CCCn1c(N)c(C(=O)CSc2nnc(Cc3cccs3)n2C2CC2)c(=O)[nH]c1=O", "inhibition": "2.22% (inactive)"},
      {"smiles": "COC(=O)c1c(NC(=O)c2ccc(S(=O)(=O)N3CCOCC3)cc2)sc2c1CCN(C(C)C)C2", "inhibition": "5.81% (inactive)"},
      {"smiles": "CN(Cc1c(F)cccc1Cl)C(=O)CNC(=O)c1ccc2c(c1)OCO2", "inhibition": "34.7% (active)"},
      {"smiles": "COc1ccc(N2C(=O)C3CCCN3C2c2cccs2)cc1", "note": "(stereo unspecified)", "inhibition": "7.79% (active)"},
      {"smiles": "CCOC(=O)CN(C(=O)COc1nc(-c2ccccc2)cc(C)c1C#N)c1ccc(F)cc1", "inhibition": "-3.22% (inactive)"},
      {"smiles": "C=CCn1c(SCC(=O)c2c(N)n(C)c(=O)n(C)c2=O)nc2sc(CC)cc2c1=O", "inhibition": "-0.41% (inactive)"},
      {"smiles": "O=C(CC1SCCNC1=O)Nc1ccc(Cl)cc1", "note": "(stereo unspecified)", "inhibition": "11.9% (active)"},
      {"smiles": "O=C(O)CC1S/C(=N\\N=C/c2ccccc2O)N(c2ccc(O)cc2)C1=O", "note": "(stereo unspecified)", "inhibition": "1.65% (inactive)"},
      {"smiles": "CC(C(=O)Nc1ccc(S(=O)(=O)N2CCCC2)cc1)N(C)Cc1ccc(F)cc1", "note": "(stereo unspecified)", "inhibition": "2.65% (inactive)"},
      {"smiles": "C#CCOCCOCCOCCNc1nc(N2CCN(C(=O)[C@H](CCCCN)n3cc([C@@H](N)C(C)CC)nn3)CC2)nc(N2CCN(C(=O)[C@H](Cc3ccc(O)cc3)n3cc([C@@H](N)C(C)CC)nn3)CC2)n1", "note": "(stereo partly specified)", "inhibition": "5.61% (inactive)"},
      {"smiles": "CCOc1cc(C(=S)N2CCOCC2)ccc1O", "inhibition": "-1.01% (inactive)"},
      {"smiles": "CN(CC(=O)Nc1ccc(F)cc1)CC(=O)Nc1ccc(Cl)c(S(=O)(=O)N2CCOCC2)c1", "inhibition": "5.07% (active)"},
      {"smiles": "CC(=O)Nc1ccc(CN2CCC(Oc3ccc(C(=O)N4CCCC4)cc3)CC2)cc1", "inhibition": "7.35% (active)"},
      {"smiles": "O=c1cc(CO)oc(CN2CCC(Cc3ccccc3)CC2)c1O", "inhibition": "30.9% (active)"},
      {"smiles": "CC(NS(=O)(=O)c1ccc(OCC(=O)N2CCCC2)cc1)c1ccccc1", "note": "(stereo unspecified)", "inhibition": "1.07% (inactive)"},
      {"smiles": "COc1ccc(CNC(=O)c2c[nH]c3c(OC)cc(OC)cc3c2=O)cc1", "inhibition": "-2.41% (inactive)"},
      {"smiles": "CCOC1CCCCC1NS(=O)(=O)c1ccc(Cl)cc1", "note": "(stereo unspecified)", "inhibition": "-1.9% (inactive)"},
      {"smiles": "COc1ccc2c(c1)c(=O)c(C(=O)c1ccc(Cl)cc1)cn2CC(=O)Nc1ccc(F)cc1", "inhibition": "-3.04% (inactive)"},
      {"smiles": "CC1(C(=O)Nc2cccc3c2CCCC3)CCN1C(=O)C1(c2ccccc2)CC1", "note": "(stereo unspecified)", "inhibition": "1.83% (inactive)"},
      {"smiles": "CCOC(=O)N1CCN(C(=O)C2CCCN(c3ncnc4c3sc3cccc(F)c34)C2)CC1", "note": "(stereo unspecified)", "inhibition": "6.58% (active)"},
      {"smiles": "CCC(C)C(=O)Nc1ccccc1N1CCN(c2ccc(F)cc2)CC1", "note": "(stereo unspecified)", "inhibition": "1.3% (inactive)"},
      {"smiles": "COc1cc2c(cc1CNC[C@H]1O[C@@H](n3cnc(C(N)=O)n3)[C@H](O)[C@@H]1O)OCO2", "inhibition": "-2.98% (inactive)"},
      {"smiles": "CC(OC(=O)c1ccc(NC(=O)CC#N)cc1)C(=O)Nc1ccc(S(=O)(=O)N2CCCC2)cc1", "note": "(stereo unspecified)", "inhibition": "2.43% (inactive)"},
      {"smiles": "CS(=O)(=O)N1CCN(C(=O)CSc2ccccc2)CC1", "inhibition": "2.46% (inactive)"},
      {"smiles": "O=C(C1CCCN(S(=O)(=O)c2ccc([N+](=O)[O-])cc2)C1)N1CCCCC1", "note": "(stereo unspecified)", "inhibition": "1.73% (inactive)"},
      {"smiles": "CC(C)CNS(=O)(=O)c1ccc(OCC(=O)Nc2ccc3c(c2)OCO3)c(Cl)c1", "inhibition": "-2.64% (inactive)"},
      {"smiles": "Cc1ccccc1-c1ccc2c(c1)O[C@@H](CN(C)Cc1ccc(C(=O)O)cc1)[C@@H](C)CN([C@H](C)CO)S2(=O)=O", "inhibition": "1.11% (inactive)"},
      {"smiles": "Oc1ccc2ccc3cccc[n+]3c2c1", "inhibition": "-21.5% (inactive)"},
      {"smiles": "O=C(CCN1C(=O)[C@H]2CC=CC[C@H]2C1=O)NCc1nc(-c2ccccc2)no1", "inhibition": "4.64% (inactive)"},
      {"smiles": "OC[C@@H]1CN(Cc2ccc(Cl)cc2)C[C@H](n2cnc3c(NCc4ccncc4)ncnc32)O1", "inhibition": "7.27% (active)"},
      {"smiles": "OCCNc1nc2ccccc2n1-c1ncnc2sc3c(c12)CCC3", "inhibition": "-1.62% (inactive)"},
      {"smiles": "Nc1nc2cc(Cl)ccc2n1N", "inhibition": "-1.62% (inactive)"},
      {"smiles": "Cc1nn(C)cc1S(=O)(=O)N1CCN(c2ccc(F)cc2)CC1", "inhibition": "1.17% (inactive)"},
      {"smiles": "COCCNC(=O)Nc1ccc2nc(-c3ccco3)c(-c3ccco3)nc2c1", "inhibition": "8.86% (active)"},
      {"smiles": "NC1=CC(=O)C(=O)c2cccnc21", "inhibition": "17.2% (active)"},
      {"smiles": "Cc1ccc(C2CC(c3cccc(Br)c3)n3nc(N)nc3N2)cc1", "note": "(stereo unspecified)", "inhibition": "1.76% (inactive)"},
      {"smiles": "C[C@H](NC(=O)[C@@H]1Cc2ccccc2CN1C(=O)OC(C)(C)C)C(=O)NC1CCCC1", "inhibition": "-1% (inactive)"},
      {"smiles": "CC(=O)c1ccc(NC(=O)c2sc3nc4n(c(=O)c3c2C)CCCCC4)cc1", "inhibition": "0.85% (inactive)"},
      {"smiles": "O=C(Nc1ccc(S(=O)(=O)Nc2ncccn2)cc1)c1cncc(Br)c1", "inhibition": "11.3% (active)"},
      {"smiles": "Cc1ccc(C(=O)CSc2nc3ccccc3c(=O)n2N)o1", "inhibition": "-0.26% (inactive)"},
      {"smiles": "CCc1ccc(C(=O)NNC(=O)C2CCN(c3ncnc4sc(C)c(C)c34)CC2)cc1", "inhibition": "-0.76% (inactive)"},
      {"smiles": "COc1ccc(N(CC(=O)NC2CCCCC2)S(=O)(=O)c2c(C)[nH]c(=O)[nH]c2=O)cc1", "inhibition": "0.98% (inactive)"},
      {"smiles": "C=CCc1cc(C)ccc1OCCCn1ccnc1", "inhibition": "0.39% (inactive)"},
      {"smiles": "CCN(CC)S(=O)(=O)c1ccc(N(C)Cc2ccc(C(F)(F)F)cc2)nc1", "inhibition": "0.97% (inactive)"},
      {"smiles": "O=C(CNCc1ccco1)Nc1cc(S(=O)(=O)N2CCOCC2)ccc1N1CCCC1", "inhibition": "5.51% (active)"},
      {"smiles": "COc1ccc(Cl)cc1-n1c(=S)sc2c(=O)n(-c3ccc(F)cc3)c(SCC(=O)O)nc21", "inhibition": "3.75% (inactive)"},
      {"smiles": "Cc1noc(C)c1-c1nc(CSc2ccc(Cl)cc2)no1", "inhibition": "-1.19% (inactive)"},
      {"smiles": "O=C(NC(c1ccc(Cl)cc1)c1cnccn1)C1CCN(Cc2ccc(Cl)cc2)CC1", "note": "(stereo unspecified)", "inhibition": "-1.67% (inactive)"}
    ]}
  ]
}
